KB-3-1 tox: kills parental KB-3-1 adenocarcinoma cells; AID 1347075; 1.4% of 400,000 active; Potency, µM (highest dose often 46.1 µM), actives largely listed as cytotoxic; KB-3-1 viability, CellTiter-Glo ATP luminescence, 72 h; also: % is scaled to controls: 0 for no effect and ±100 for the full control effect; nearly all actives have a fitted effect of over 60% in size
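KB-3-1 cells, DMEM (no phenol red) + 10% FBS; compound by pin transfer, 72 h, 37 °C. Readout: CellTiter-Glo luminescence after 10 min. Data normalized, curve-fitted.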
KB-V1 cytotox: KB-V1 MDR subline cytotoxicity; AID 1347076; 3.4% of 400,000 active; Potency, µM (series often up to 46.1 µM), actives largely listed as cytotoxic; KB-V1 MDR cells viability, CellTiter-Glo, 72 h; also: % is scaled to controls: 0 for no effect and ±100 for the full control effect; nearly all actives have a fitted effect of over 60% in size
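In this primary screen, KB-V1 cells overexpressing P-gp are incubated with library compounds (lowest to highest concentration) for 72 h at 37 degrees C before a luminescent ATP viability read.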
HT1080NT lethal: kills 2HG-producing HT-1080-NT fibrosarcoma cells | Potency, µM (top dose mostly 46.1 µM), for inactives: top-dose activity, negative = less viability, actives largely listed as cytotoxic | HT-1080-NT fibrosarcoma viability, CellTiter-Glo ATP luminescence, 48 h | 1.6% of 360,000 active;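 also: NT is the 2HG producing partner of a matched IDH1 knockdown line; 0% = DMSO-treated cells and -100% = media-only wells without cells; nearly all actives have a fitted effect of over 55% in size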
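Fibrosarcoma NT cells, 750 per well in 5% FBS RPMI, were exposed to compound for 48 hours. Viability: CellTiter-Glo luminescence.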
MCF10A rereplic: induces DNA re-replication in MCF 10a normal breast cells; 2.9% of 350,000 active; Potency, µM (doses to about 46.1 µM), for the others: top-dose activity, positive = re-replication, hits mostly activators; MCF 10A DNA re-replication, Hoechst nuclear intensity, 48 h; AID 624296; also: % of control where 0% means no effect; nearly all actives have a fitted effect of over 50% in size
HT1080 IDH1KD tx: kills HT-1080 cells with IDH1 knockdown; 2% of 360,000 active; HT-1080 IDH1 knockdown viability, ATP luminescence, 48 h; Potency, µM (highest dose often 46.1 µM), inactives show top-dose activity, negative = toxicity, usual class: cytotoxic;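 also: 0% = DMSO wells and -100% = cell-free medium wells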
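% activity derives from luminescence (CellTiter-Glo), normalised to DMSO and no-cell wells. HT-1080-IDH1KD cells, 750/well, had 48 h compound exposure at 37 °C.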
SW480 rereplic: induces DNA re-replication in SW480 colon adenocarcinoma cells. SW480 DNA re-replication, Hoechst DNA content imaging, 48 h. AID 624297. Potency, µM (titrated, usually from 46.1 µM), for inactives: top-dose re-replication activation, most hits filed as activators. 1.8% of 340,000 active; also: % of control where 0% means no effect; nearly all actives have a fitted effect of over 55% in size
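SW480 cells exposed to compounds for 48 hr at 37 C, 5% CO2, then Hoechst-stained 40 min. Nuclear DNA content imaged by fluorescence scanning (405 nm excitation, 500-530 nm emission); re-replication scored as increased high-intensity nuclei.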
* hit, by the source's call; i = inactive; ? = inconclusive; . = not tested or not shown; [ ] = remark or other dose. Rows were chosen to be rich in hits. Some 8% of all compounds tested hit in one or more screens of this group. Calls follow the shape of the dose curve; as a rule, active = well fitted curve in the direction sought with a large enough effect; inconclusive = small, poorly fitted or top-dose-only effect, or another doubt; inactive = no such curve, though single readings can be large; an effect the other way counts as inactive or inconclusive. Potency is read from the fitted curve at half-maximal effect.

SMILES | KB-3-1 tox | KB-V1 cytotox | HT1080NT lethal | MCF10A rereplic | HT1080 IDH1KD tx | SW480 rereplic
O=c1c2ccccc2[nH]c2ccccc12 | i | i | -3.1% | 121.5% | -0.9% | 18.4µM*
Nc1cccc2c(O)cccc12 | ? | ? | -19.2% | 13.5% | -16.0% | -1.8%
O=CN(Cc1ccccc1)c1cc([N+](=O)[O-])ccc1OCc1ccccc1 | i | 5.8µM* | 3.1% | 26.2% | 9.9% | -2.9%
CCc1c(-c2cccc(Br)c2)ncn1Cc1cccc(-c2ccccc2)c1 | ? | i | -92.8% | . | ? | .
O=C(N/N=C/c1cccc([N+](=O)[O-])c1)c1ccc(COc2ccccc2-c2ccccc2)cc1 | ? | 16.4µM* | 4.4% | -5.3% | -1.6% | 1.2%
CC(=O)c1c(C)[nH]c(C(=O)NCCc2ccc(Cl)cc2)c1C | i | i | 1.7% | 3.66µM* | 4.0% | -15.0%
O=c1cc(-c2ccccc2Cl)oc2ccc([N+](=O)[O-])c(O)c12 | i | i | 2.0% | 0.366µM* | -3.7% | 19.1%
O=C1N=C2SCCN2C(=O)C1Cc1ccc(Cl)cc1 (configuration not stated) | . | . | . | 11.5% | . | -2.1%
CCOc1ccc(NCc2cccn2-c2nnc(N3CCC(C(=O)NCCCN4CC(C)CC(C)C4)CC3)s2)cc1 (configuration not stated) | i | i | 20.6µM* | -2.4% | ? | ?
COC(=O)c1scc(S(=O)(=O)C(C)C)c1N/N=C(\C#N)C(=O)c1ccc(Cl)cc1 | ? | ? | ? | 6.3% | ? | 0.0%
CCCCN(CCC#N)c1ccc(/C=C/c2ccnc3ccccc23)cc1 | ? | 18.4µM* | . | . | . | .
COc1ccc(NC(=O)c2c(NCc3ccc(C)o3)sc3c2CCCCC3)c(OC)c1 | i | i | . | . | . | .
CCOc1ccccc1NC(=O)C(Sc1nnc2ccccn12)c1ccccc1 (configuration not stated) | i | ? | 1.0% | 2.7% | 1.5% | -4.0%
O=C(O)C1CCC(N2C(=O)C3C4CCC(C4)C3C2=O)CC1 (configuration not stated) | i | i | 24.9% | -2.1% | 5.8% | -14.3%
O=C(NC1(C(F)(F)F)N=C(c2ccccc2)N(Cc2ccccc2)C1=O)c1ccc(F)cc1 (configuration not stated) | i | i | . | . | . | .
Cc1ccc2c(c1)N(CC(=O)N1CCCCC1)C(=O)CO2 | ? | ? | 3.7% | 3.0% | 6.8% | 0.9%
CC(C)(C)NCC(O)COc1ccccc1C(=O)CCc1ccccc1 (configuration not stated) | i | i | 15.8µM* | 10.6% | ? | ?
COc1cccc(CC(=O)Nc2ccc3nc(Nc4cccc(C(F)(F)F)c4)cc(C)c3c2)c1 | i | i | . | . | . | .
Cc1ccc(C(=O)N2CCN(c3ccccc3)CC2)cc1C | i | i | -0.7% | -2.4% | 2.1% | -0.7%
CCOC(=O)N1CCN(S(=O)(=O)c2ccc(F)c(C(=O)Nc3cccc(Cl)c3C)c2)CC1 | i | 3.26µM* | -7.9% | 11.0% | -17.9% | -119.4%
Cc1nn(-c2ccc(F)cc2)c(-n2cccc2)c1C(=O)N1CCN(c2ccc(F)cc2)CC1 | ? | 16.4µM* | . | . | . | .
O=C(CSc1ncc(-c2ccccc2)[nH]1)Nc1cccc(C(F)(F)F)c1 | i | i | . | . | . | .
O=C(CSc1cn(CCNC(=O)c2c(F)cccc2F)c2ccccc12)Nc1ccccc1F | i | ? | . | . | . | .
N/C(Cc1ccc([N+](=O)[O-])cc1)=N\OC(=O)c1ccc2ccccc2c1 | i | i | 18.4µM* | ? | ? | 23.1%
Cc1cccc(N2CCN(C(=O)c3ccc(Cl)c(S(=O)(=O)NCc4ccco4)c3)CC2)c1C | 13µM* | 13µM* | ? | 16.4µM* | 16.4µM* | ?

Assay outcomes: PubChem BioAssay, National Center for Advancing Translational Sciences (NCATS)
